From PubChem BioAssay AID431 (Sanford-Burnham Center for Chemical Genomics, 2006)
Several values for one entry are separate records, joined by “and”; a condition that tells them apart may be missing. Equal values may be shown once. The whole screen tested about 63,000 compounds, of which about 1,100 (1.7%) were called active. The sample holds actives, similar compounds and a random draw of the others, so the mix is not that of the screen.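 How the source made its calls: active means compounds whose percent cytotoxicity in the single-dose primary screen, scaled between solvent and toxic-drug controls, exceeds 50; inactive means the rest.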 Potency and affinity values are given separately.

Assay: cytotoxicity in KRAS-transformed pancreatic duct cells, primary screen, cell-based, fluorescence, HTS (AID 431);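 further: 0% = DMSO solvent wells and 100% = doxorubicin-treated wells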
Settings: HPDE-C7K KRASV12 cells, Alamar Blue viability, 48 h; at 10 µM; hits give high values

Structure (SMILES)	cytotoxicity
COC(=O)c1ccsc1NC(=O)C1COc2ccccc2O1 (stereo unspecified)	4.6% (inactive)
Cn1c(-c2ccc3c(c2)OCO3)cnc1NCc1ccccc1	-4.5% (inactive)
CCN(C(C)=O)c1nnc(CSc2nc3ccccc3s2)s1	23.5% (inactive)
CCn1c(=N)n(CC(O)c2ccco2)c2ccccc21 (stereo unspecified)	-9.8% (inactive)
Cc1csc(SCc2c(C(=O)O)oc3ccccc23)n1	-0.8% (inactive)
O=C(CCC1COc2ccccc2O1)Nc1ncccc1O (stereo unspecified)	-11.8% (inactive)
O=C(CSc1ncc(-c2ccc(F)cc2)[nH]1)Nc1cccc(O)c1	25.6% (inactive)
COc1cccc(NC(=O)N2CCC(C(=O)Nc3ccc(C)cc3C)CC2)c1	-5.2% (inactive)
CCNS(=O)(=O)c1ccc(OCCNS(C)(=O)=O)cc1	-2.5% (inactive)
CC(C)CC(=O)Nc1ncnc2c1C(=O)CC(C)(C)C2	-2.6% (inactive)
O=C(CN1CCCC(O)C1)N1c2ccccc2Sc2ccc(C(F)(F)F)cc21 (stereo unspecified)	-4% (inactive)
CSc1ccc(C2C(C#N)=C(N)Oc3c2ccc(=O)c2c(C)oc(C)c32)cc1 (stereo unspecified)	-2.3% (inactive)
Cc1ccc(-c2cc(C(=O)N3CCN(c4ncccn4)CC3)c3ccccc3n2)cc1	58.8% (active)
Cn1c(=O)c2[nH]cnc2n(-c2ccccc2)c1=O	-4.3% (inactive)
O=c1[nH]c(Nc2ccccc2)cc2ccccc12	0.6% (inactive)
C=CCn1c(NC(=O)c2ccccc2Cl)c(C#N)c2nc3ccccc3nc21	7.7% (inactive)
CCNc1ccc2c(Cl)cc(=O)oc2c1	6.3% (inactive)
Cc1sc2nc3c4ccccc4c(NCc4ccco4)nn3c(=O)c2c1C	66% (active)
O=C(NCC(=O)N(Cc1ccccc1)C(C(=O)NC1CCCC1)c1ccco1)c1ccco1 (stereo unspecified)	-6.1% (inactive)
COc1cc2nc(N3CCN(C(=O)C4CCCO4)CC3)nc(N)c2cc1OC (stereo unspecified)	-6.8% (inactive) and -0.8% (inactive)
COc1ccc(NC2=NC3(CCCCC3)N=C(N)N2)cc1	10.1% (inactive)

Structure (SMILES)	cytotoxicity
CC1(C)CC(=O)C(C=Nc2cccnc2)=C(O)C1	7.1% (inactive)
Cc1ccc(-n2nc(C)c3c(-c4cccs4)c(C#N)c(N)nc32)cc1	4% (inactive)
Cc1ccc2c(c1)NC(=O)C(CC(=O)NCCN(C)C)O2 (stereo unspecified)	-2.3% (inactive)
CC1CCCCN1S(=O)(=O)c1ccc(NC(=O)c2cccs2)cc1 (stereo unspecified)	57.2% (active)
CCOC(=O)c1[nH]c2ccc(OCC)cc2c1NC(=O)CN1CCN(c2ccccc2)CC1	7.4% (inactive)
CSc1nnc([C@H](C)NC(=O)OC(C)(C)C)o1	-22.1% (inactive)
CC1CN(c2nnnn2-c2ccccc2)CC(C)O1 (stereo unspecified)	-6.4% (inactive)
Cc1ccc(-c2cc(-c3ccc(F)cc3)nc(N)c2C#N)o1	4.4% (inactive)
C=CCc1c(C)c(C#N)c2nc3ccccc3n2c1NCCN(C)C	5.5% (inactive)
Cc1ccc2c(c1)c1c3n2CC(=C2C(=O)OC(C)(C)OC2=O)NC3CCC1 (stereo unspecified)	33.1% (inactive)
COc1ccc(NC(=O)CC2C(=O)N(c3ccc(OC)cc3)C(=O)N2CCN2CCN(C)CC2)cc1 (stereo unspecified)	-7.8% (inactive)
COc1ccc(C(=O)c2sc(NC(C)C)nc2N)cc1OC	-12.6% (inactive)
CCOC(=O)CSC1=C(C#N)C(c2ccccc2OC)CC(=O)N1 (stereo unspecified)	30.7% (inactive)
CCC(=O)N(CCc1ccccc1C)Cc1cc2cc3c(cc2[nH]c1=O)OCO3	-20.6% (inactive)
Cc1ccc2c(c1)cc(CN(CCc1ccccc1)C(=O)N1CCOCC1)c1nnnn12	-24.7% (inactive)
CCn1c(SCC(=O)c2cc(OC)ccc2OC)nc2c1c(=O)n(C)c(=O)n2C	-4.8% (inactive)
OC1CCN(Cc2cccc(Oc3ccccc3)c2)CC1	20.9% (inactive)
CCOC(=O)N1CCN(Cc2nc(-c3ccccc3)no2)CC1	11.5% (inactive)
CCOC(=O)N1CCN(C(=O)c2ccc3c(c2)sc2nc(-c4ccc(OC)cc4)cn23)CC1	19% (inactive)
COc1ccc(C(=O)N2CCN(c3cccc(Cl)c3)CC2)c(OC)c1	50.5% (active)
COc1cc([C@@H]2c3cc4c(cc3[C@H](O)[C@H]3COC(=O)[C@H]23)OCO4)cc(OC)c1OC	70% (active)

Structure (SMILES)	cytotoxicity
C=CCc1ccccc1OCC(O)CN1CCN(c2ccc(OC)cc2)CC1 (stereo unspecified)	9.3% (inactive)
O=C(c1cccnc1)N1CCC(c2nc3ccccc3[nH]2)CC1	-11.8% (inactive)
CN(C)CCNc1nc(-c2ccco2)c2c(c1C#N)CC(C)(C)OC2	-0.3% (inactive)
CCCCCc1cc(O)c2c(C)cc(=O)oc2c1	39.2% (inactive)
Cn1c(-c2ccccc2)cnc1SCC(=O)NCc1ccco1	-16.1% (inactive)
Nc1c(C(=O)NCCN2CCOCC2)c2nc3ccccc3nc2n1CCc1ccccc1	18.1% (inactive)
COC(=O)c1ccc(C(=O)OC)c(NC(=O)CSc2nc(-c3ccco3)cc(C(F)(F)F)n2)c1	-21.1% (inactive)
CCc1nnc(NC(=O)c2cccc(OC)c2)s1	9.1% (inactive)
CC(C)c1nc(SCC(=O)NCc2ccccc2)n[nH]1	-9.2% (inactive)
COc1ccc(-c2c(C)nn3c(N4CCN(Cc5ccccc5)CC4)cc(C)nc23)cc1OC	-4% (inactive)
Cc1cccc(S(=O)(=O)Nc2cccc(-c3cn4ccsc4n3)c2)c1	31.3% (inactive)
COc1ccc(C2C3=C(CCCC3=O)Nc3nc(C(F)(F)F)nn32)cc1OC (stereo unspecified)	-12.5% (inactive)
COC(=O)c1ccccc1NS(=O)(=O)c1ccc2c3c(cccc13)C(=O)N2	20.3% (inactive)
CCCCn1nc(NC(=O)c2cccs2)c2cc3cc(OC)ccc3nc21	23.2% (inactive)
CC(C)Cc1cc(C(=O)O)n[nH]1	9.9% (inactive)
CCSc1nc2sc3c(c2c2nnc(SCC(=O)NCc4ccco4)n12)CCCC3	8.1% (inactive)
CN(C)c1cccc(C(=O)Nc2cccc(F)c2)c1	2.1% (inactive)
O=C(NC1CCCCC1)n1c(=O)oc2ccccc21	-35.5% (inactive)
O=C(c1cc(-c2cccs2)on1)N1CCN(c2ccccc2)CC1	50.8% (active)
